Shown are actives, neighbours in structure and some others; about 6% of the full set was active somewhere.
D3 ag: activates the human D3 dopamine receptor; 410,000 tested, 0.58% active; P35462; D3R DiscoveRx beta-arrestin cells, luminescence, 90 min; AID 652048; max activation, %; in the data active = max activation above about 30%; also: 0% is about no effect
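Cells at 1500/well, incubated overnight, then treated with pinned compounds (dopamine as control) for 90 min at 37 degrees C. DiscoveRx reagent added for 30 - 60 minutes at room temperature; luminescence read.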
D1 potentiator: potentiators of human D1 dopamine receptor | P21728 | HEK293 TREx D1 cells, calcium flux, dopamine EC20 potentiation | potentiation, % at 10 µM | 360,000 tested, 0.036% active | AID 504651; in the data active = potentiation above about 30%; also: 0% is about no effect
Target sequence (P21728 whole entry, looked up): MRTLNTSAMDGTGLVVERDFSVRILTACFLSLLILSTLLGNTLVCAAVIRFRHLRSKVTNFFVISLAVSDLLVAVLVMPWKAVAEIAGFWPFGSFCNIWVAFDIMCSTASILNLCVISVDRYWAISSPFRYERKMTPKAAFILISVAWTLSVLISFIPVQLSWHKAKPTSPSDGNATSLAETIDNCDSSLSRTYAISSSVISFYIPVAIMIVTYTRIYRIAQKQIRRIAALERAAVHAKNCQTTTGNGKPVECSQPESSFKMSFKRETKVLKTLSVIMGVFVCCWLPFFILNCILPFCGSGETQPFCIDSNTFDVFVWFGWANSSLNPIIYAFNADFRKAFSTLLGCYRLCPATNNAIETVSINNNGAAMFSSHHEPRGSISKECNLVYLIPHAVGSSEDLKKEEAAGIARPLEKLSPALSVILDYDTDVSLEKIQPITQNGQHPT
D1 agonist: human D1 receptor agonism; P21728; HEK293 T-REx D1 cells, calcium flux, agonist mode; activation, % at 2 µM; 360,000 tested, 1% active; in the data active = activation above about 30%; also: 0% is about no effect
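Inducible HEK293 T-REx D1 cells, force-coupled to calcium signalling, were plated at 4000 cells/well with tetracycline and held overnight at 30 C. After no-wash calcium dye loading, compound-evoked calcium rise over 180 s flagged agonists.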
D1 antagonist: antagonists of human D1 dopamine receptor; 360,000 tested, 3.2% active; activity change, negative = inhibition, % at 10 µM; P21728; AID 504652; HEK293 TREx D1 cells, calcium flux, dopamine EC80; active compounds read low; in the data active = activity change below about -30%; also: % is scaled to controls: 0 for no effect and ±100 for the full control effect
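Antagonism measured as reduced calcium response to an EC80 dopamine addition following 180 s compound pre-read; cells were inducible HEK293 Trex D1 plated overnight at 30 C, read kinetically at 1 cycle/sec.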
D3 antag: D3 dopamine receptor (human) antagonism. AID 652054. D3R cells, DiscoveRx beta-arrestin luminescence, antagonist mode; active compounds read low. max response, negative = inhibition, %. 360,000 tested, 2.5% active. P35462; in the data active = max response below about -50%; inconclusive = no clear call, values can overlap the other calls; also: % is scaled to controls: 0 for no effect and ±100 for the full control effect
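Cells plated overnight at 1500 cells/well, then exposed to library compounds with dopamine controls for 90 minutes at 37 degrees C. DiscoveRx reagent added for 30–60 minutes at room temperature; luminescence read, quantitative HTS format.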
* = called active by the depositor; ? = inconclusive; / = no result given; ! = a repeat was not active.

SMILES | D3 ag | D1 potentiator | D1 agonist | D1 antagonist | D3 antag
CC(C)Cc1nnc(NC(=O)Cc2ccc([N+](=O)[O-])cc2)s1 | 4 | 14 | 31* | -5 | -5
CC(CC(=O)Nc1cccc(S(=O)(=O)N2CCCCC2)c1)c1ccccc1 (stereo not drawn) | 3 | -1 | 10 | -5 | 26
CCOc1ccc(S(=O)(=O)Nc2cccc(C(=O)NCC3CCCO3)c2)cc1 (stereo not drawn) | -8 | -8 | 3 | -39* | 8
Cc1cccc(C(=O)Nc2oc(-c3ccccc3)cc2C#N)c1 | -18 | -4 | 6 | -49* | -10
COc1cc(C(CC(=O)NCc2ccccc2)N2Cc3ccccc3C2=O)cc(OC)c1OC (stereo not drawn) | -3 | 0 | 4 | 0 | /
O=C(c1ccc(Cl)c(S(=O)(=O)Nc2ccc(F)cc2)c1)N1CCN(c2ccccn2)CC1 | 38* | 2 | 0 | -7 | 33
COc1ccc(-c2cc(C(C)=O)c(C)n2CCC(=O)Nc2ccc(C)c(Cl)c2)cc1 | 1 | -1 | 3 | 2 | /
COc1ccccc1NC(=S)N(Cc1ccccc1)Cc1cccs1 | 1 | -2 | 12 | -54* | -13
CN(c1ccc(C(=O)N2CCN(Cc3ccc4c(c3)OCO4)CC2)cc1)S(C)(=O)=O | 3 | -4 | 1 | -6 | -22
C=C[C@@H]1CN2CCC1C[C@@H]2[C@@H](O)c1ccnc2ccc(OC)cc12 (stereo partly drawn) | -44 | -5 | 1 | -3 | -62*!
C(=C\c1ccccc1)/CN1CCN(C(c2ccccc2)c2nnnn2C2CCCCC2)CC1 (stereo not drawn) | -14 | / | / | / | -91*
Cc1ccc(-c2noc(CNC(=O)COc3cc(C)c(Br)c(C)c3)n2)cc1 | -3 | 1 | 7 | 8 | /
O=C(Nc1cccc(Oc2ccccc2)c1)C1Cc2c(-c3ccccc3)ccnc2O1 (stereo not drawn) | -12 | / | / | / | ?
COc1ccc(-n2nc(C(=O)O)c3csc(N)c3c2=O)cc1 | / | 4 | 1 | 4 | /
COc1cc(CN2CCc3ccccc3C2)ccc1O | -22 | -5 | 3 | 6 | -90*
COc1ccccc1N1CCN(c2cc(C)nc3nc(-c4ccc(Cl)cc4)nn23)CC1 | 5 | -1 | 30 | 2 | /
Cn1nnnc1SCCCNCc1ccc(-c2ccc(Br)cc2)o1 | -31 | 0 | 41* | -21 | /
CC(C)(C)c1ccc(C(=O)Nc2cccc3c(=O)[nH][nH]c(=O)c23)cc1 | 7 | 2 | 9 | -21 | -1
O=C(NC(c1ccccc1)c1ccsc1)C1CCN(CCOc2ccc(Cl)cc2Cl)CC1 (stereo not drawn) | 52* | / | / | / | 56
CC(C)OCCCNC(=O)c1ccc(CN2CCc3ccccc3C2)cc1 | -20 | -1 | 3 | 13 | -67*
COc1cc(C(=O)Nc2ccc(S(=O)(=O)N3CCOCC3)cc2)c([N+](=O)[O-])cc1OC | 40* | 5 | 2 | 17 | -11
O=S(=O)(c1ccccc1Br)N(Cc1ccccc1)CC(O)COCc1ccccc1 (stereo not drawn) | -19 | / | / | / | 0
COC(=O)c1ccc(N=Cc2c(C(F)(F)F)[nH]n(C)c2=O)cc1 | 0 | 1 | 2 | -7 | 3
CCOC(=O)C1CCN(CCC(=O)Nc2ccc(Br)cc2)CC1 | -13 | 0 | 14 | 4 | 4
CN(c1ccccc1C(=O)O)S(=O)(=O)c1ccc2[nH]c(=O)oc2c1 | 1 | 8 | 5 | -11 | /
O=S(=O)(c1ccc(F)cc1)N1CCC(N2CCCCCC2)CC1 | -7 | 2 | 2 | 10 | -50*
CCCCNC(=O)O[C@@H]1C[C@H]2CCCC(=O)N3CC[C@@H](C1)[C@@H]23 | 33* | -14 | 1 | -22 | -4
CC1C(=O)N(Cc2cn(CCC3OCCO3)nn2)CCS(=O)(=O)N1Cc1ccc(-c2ccccc2)cc1 (stereo not drawn) | 8 | / | / | / | 14
COc1ccc(C(C)=O)cc1Cn1cnc2c(cnn2C)c1=O | 4 | 4 | 3 | 4 | -3
